Screens from PubChem.
SKKanGAS inh: S. pyogenes SKKanGAS growth inhibitors in kanamycin, primary screen, streptokinase expression inhibitor project, SKKanGAS strain, BacTiter-Glo luminescence; 6 h; inhibition, % at 7.5 µM; 1.3% of 300,000 active;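 active means mean replicate score, as percent of positive control median, at least 50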;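 further: strain carries kanamycin resistance gene driven by streptokinase promoter and grows in 40 µg/ml kanamycin; loss of luminescence reflects streptokinase promoter inhibition or plain growth inhibition; 0% = median of DMSO wells and 100% = positive control at its reference dose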
tim10-1 inh: growth inhibitors of tim10-1 mutant yeast, primary screen, luminescence, uHTS; S. cerevisiae tim10-1 ts strain growth, BacTiter-Glo, 24 h; inhibition, % at 20 µM; 2.2% of 330,000 active;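 active means inhibition of at least 40%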;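 further: mutant grown at 25 °C; 0% = DMSO wells with yeast and 100% = wells holding no yeast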
PfHsp90 yeast 2: growth inhibition of PfHsp90-expressing yeast, primary screen, antimalarial PfHsp90 inhibitor project, S. cerevisiae, BacTiter-Glo luminescence, single point, set 2. 0.32% of 310,000 active. inhibition, % at 9.4 µM. BacTiter-Glo ATP, 48 h; yeast lacking PDR1 and PDR3 efflux regulators;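 active means every replicate shows inhibition above about 80%, whatever the replicate mean, limit read from the data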;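 further: 0% = DMSO neutral controls and 100% = 20 µM radicicol positive controls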
TIM10 inh: growth inhibitors of isogenic TIM10 control yeast, primary screen, counter-screen for tim10-1 yeast inhibitor project, luminescence, uHTS | S. cerevisiae TIM10 strain growth, BacTiter-Glo luminescence, 24 h | inhibition, % at 10 µM | 1.4% of 330,000 active;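 active means inhibition of 40% or more at the single tested concentration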;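 further: wild-type TIM10 isogenic control strain grown at permissive 25 °C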
ATG4B inhibitor: ATG4B protease inhibitors, primary screen, biochemical, fluorescence, uHTS; Cysteine protease ATG4B (Homo sapiens), Q9Y4P1; ATG4B cleavage of LC3-PLA2, NBD-HPC fluorescence, 1 h; inhibition, % at 8.33 µM; 0.51% of 340,000 active; AID 504462, 2011; in the data active means inhibition above about 40%
Target sequence (Q9Y4P1 whole entry, looked up): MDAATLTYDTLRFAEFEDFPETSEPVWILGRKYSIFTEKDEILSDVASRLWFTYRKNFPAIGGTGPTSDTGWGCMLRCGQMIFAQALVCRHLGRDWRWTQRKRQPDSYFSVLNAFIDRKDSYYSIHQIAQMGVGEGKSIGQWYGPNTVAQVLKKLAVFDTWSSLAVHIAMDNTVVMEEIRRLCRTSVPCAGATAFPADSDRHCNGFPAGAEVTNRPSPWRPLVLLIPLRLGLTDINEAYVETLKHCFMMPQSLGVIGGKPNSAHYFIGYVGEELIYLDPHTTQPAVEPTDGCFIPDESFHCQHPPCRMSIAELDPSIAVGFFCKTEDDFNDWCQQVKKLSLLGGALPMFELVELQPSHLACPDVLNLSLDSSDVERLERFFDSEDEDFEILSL
tim23-1 inh: growth inhibitors of tim23-1 mutant yeast, primary screen, luminescence, uHTS | 1.3% of 330,000 active | inhibition, % at 20 µM | S. cerevisiae tim23-1 growth, BacTiter-Glo luminescence, 24 h | AID 463212, 2010;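 active means growth inhibition of the mutant yeast at or above 50%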;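 further: temperature-sensitive mutant grown at 25 °C; plate controls were DMSO-treated mutant yeast for no effect and medium wells lacking yeast for full effect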
tim10-1 confirm: growth inhibitors of tim10-1 mutant yeast, confirmation, single concentration, luminescence, S. cerevisiae | 56% of 7,400 active | S. cerevisiae tim10-1 ts strain growth, BacTiter-Glo, 24 h | shares compounds with tim10-1 inh | inhibition, % at 20 µM;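 active means inhibition of yeast growth at or above a set limit in either of two repeat tests at 20 µM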;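 further: tim10-1 mutant grown at permissive 25 °C to find synthetic lethal compounds; 0% = DMSO yeast wells and 100% = medium wells without yeast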
tim10 confirm: growth inhibitors of wild-type TIM10 yeast, confirmation, counter-screen for tim10-1 synthetic lethality project, single concentration, luminescence, S. cerevisiae. shares compounds with TIM10 inh. inhibition, % at 10 µM. 63% of 4,600 active. S. cerevisiae tim10 strain growth, BacTiter-Glo luminescence, 24 h;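 active means inhibition of yeast growth at or above a set limit in either of two replicates at 10 µM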;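 further: this counterscreen used the strain with wild-type TIM10; 0% = yeast with DMSO and 100% = medium wells lacking yeast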
tim23-1 confirm: tim23-1 mutant yeast growth inhibitors, confirmation, luminescence, single concentration. AID 463218, 2010. S. cerevisiae tim23-1 growth, BacTiter-Glo luminescence, 24 h. 83% of 4,400 active. inhibition, % at 20 µM. shares compounds with tim23-1 inh;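 active means inhibition above about 39% in either of two replicate wells at 20 µM, limit read from the data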;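 further: temperature-sensitive tim23-1 mutant grown at 25 °C; 0% = DMSO wells with yeast and 100% = medium wells without yeast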
Starred values were filed as active, the others as inactive; u = inconclusive; x = not tested or not shown. Compounds with a hit are over-represented: about 4.7% of the library has one in this group of screens.

SMILES	SKKanGAS inh	tim10-1 inh	PfHsp90 yeast 2	TIM10 inh	ATG4B inhibitor	tim23-1 inh	tim10-1 confirm	tim23-1 confirm	others
CC1C/C(=N\NC(N)=S)c2cc(Cl)ccc2S1 (stereo not given)	19.6	5.6	-32.9	9.0	-6.4	-8.1	x	x
CC1=C(C(=O)OCC2CCCO2)C(c2ccsc2)C2=C(CC(C)(C)CC2=O)N1 (stereo not given)	0.7	15.7	-7.6	12.5	1.6	13.8	x	x
O=C(COC(=O)c1ccc([N+](=O)[O-])s1)c1ccc[nH]1	x	63.0*	-22.0	79.5*	-5.1	63.7*	70.8*	58.2*	tim10 confirm=84.4*
O=C(NC(=S)Nc1ccccc1Br)C1CCC1	2.1	40.1*	3.2	37.9	0.1	58.1*	24.9	39.6*
O=C(NC(=S)Nc1ccc(N2CCCCC2)cc1)c1cccs1	4.9	43.6*	-11.5	54.6*	11.1	51.1*	13.6	50.0*	tim10 confirm=27.4
COc1ccc(/C(C)=N/NC(=S)NCc2ccco2)cc1	-13.1	40.6*	-29.0	33.3	-5.9	50.8*	47.9*	54.3*
Cc1ccc(C(=O)Nn2cnnc2)cc1S(=O)(=O)N1CCOCC1	-3.8	-5.6	5.6	11.1	7.6	6.5	x	x
O=C(c1ccccc1)c1ccc(OCC(O)CNCc2ccc(F)cc2)cc1 (stereo not given)	-5.1	x	43.5	x	11.4	x	x	x
Cc1nn2c(-c3ccncc3)nnc2c2ccccc12	x	56.8*	-58.8	76.0*	-2.5	51.6*	65.1*	42.6*	tim10 confirm=74.5*
Nc1cc(-c2ccc(OC(F)(F)F)cc2)nn1-c1ccc(Cl)c(Cl)c1	66.9*	46.5*	x	9.4	14.1	57.0*	62.5*	61.0*
Oc1ccc(/C=C/c2nc(-c3ccccc3O)n(-c3ccccc3)n2)cc1	37.6	59.6*	x	37.6	9.0	58.7*	51.4*	63.8*
CCOC(=O)c1c(N)sc2c(O)c(Br)ccc12	-3.2	49.5*	-37.8	53.2*	-2.7	51.8*	50.1*	-24.1	tim10 confirm=46.7*
CCOCCn1c(CN2CCCCC2C)nc2c1c(=O)n(C)c(=O)n2C (stereo not given)	-2.3	-18.8	14.7	-8.4	-12.5	-11.3	x	x
CC(=O)Cc1nsc(Nc2ccc(F)cc2)n1	x	10.3	17.1	15.8	5.1	16.5	x	x
N#C/C(=C\c1ccc(OCC(N)=O)cc1)C(=O)NC1CC1	-5.3	-14.0	5.4	-0.8	-4.1	-4.1	x	x
N/C(=N\OC(=O)c1cccs1)c1ccc(Cl)cc1	-3.0	69.3*	x	83.7*	-11.5	81.7*	52.8*	91.1*	tim10 confirm=84.4*
COc1ccc(C(=O)N2CCc3cc(OC)c(OC)cc3C2)cc1OC	3.7	15.8	0.0	4.4	-9.4	24.5	x	x
CCOC(=O)c1c(NC(=O)CC)sc(C(=O)N2CCCCC2)c1C	-11.8	-3.5	4.3	-3.7	-1.9	0.2	x	x
FC(F)(F)c1cccc(-c2nc3nc(Cl)c(Cl)nc3[nH]2)c1	u	-7.7	-11.2	6.8	-2.4	5.4	x	x
CC1(C)CC2CC(C)(CN2S(=O)(=O)c2cccc(C(N)=O)c2)C1 (stereo not given)	x	16.7	-5.4	1.7	-0.9	29.0	x	x
CC(=O)COC(=O)c1cc(-c2ccc(C)cc2)nc2ccccc12	0.7	36.7	-1.0	34.8	-9.0	24.8	x	x
